Assay results as given in PubChem BioAssay (NCI).
Compounds without any hit were thinned out: in the full panel of roughly 83,000, 20% have a hit.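 For each line, cells grew in 96-well plates with the test compound present at a single concentration for 48 hours.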 Active and inactive are the calls of the source. How the source made its calls: active means growth percent below 10; inactive means the rest.

Experiments:
Test in all cases: NCI-60 one-dose screen, 48 h (100 = growth as untreated, 0 = no growth, -100 = all killed)
Details in all cases: 10 µM
[1] = tested on: DU-145 prostate
[2] = tested on: K-562 leukemia
[3] = tested on: MALME-3M melanoma
[4] = tested on: MDA-MB-231 breast
[5] = tested on: RXF 393 renal
[6] = tested on: SF-268 CNS
[7] = tested on: SF-295 CNS
[8] = tested on: SF-539 CNS
[9] = tested on: UACC-257 melanoma
[10] = tested on: M14 melanoma
[11] = tested on: HCT-15 colon
[12] = tested on: HT29 colon
[13] = tested on: SNB-75 CNS
[14] = tested on: SNB-19 CNS
[15] = tested on: U251 CNS
[16] = tested on: PC-3 prostate
[17] = tested on: SK-MEL-5 melanoma
[18] = tested on: LOX IMVI melanoma
[19] = tested on: SK-MEL-28 melanoma
[20] = tested on: UACC-62 melanoma

Measured: growth

O=C(CCl)Nc1ccc(Cc2ccc(NC(=O)CCl)cc2)cc1
active: [2] 0.772% | [3] -67.5% | [4] -15.8% | [5] -50.7% | [8] -87.7% | [10] -35.3% | [11] -39.7% | [12] -39.1% | [15] -85.7% | [16] 2.98% | [17] -88.5% | [18] -84.6% | [19] 5.21%
inactive: [1] 32.3% | [6] 10.1% | [7] 70.1% | [9] 16.3% | [13] 61.1% | [14] 26.3%

O=C(Nc1nc(-c2ccccc2)nc2c1sc(=S)n2-c1ccccc1)C(F)(F)F
inactive: [1] 99.6% | [2] 79.4% | [3] 124% | [4] 89.7% | [5] 98% | [6] 98.4% | [7] 88.4% | [8] 96.5% | [9] 82.9% | [10] 101% | [11] 88.4% | [12] 94.8% | [13] 96.5% | [14] 105% | [15] 90.6% | [16] 79.5% | [17] 90.4% | [20] 86% | [18] 84.4% | [19] 104%

NC1=CC(=O)C(=O)c2cccnc21
inactive: [1] 28.3% | [2] 88.4% | [4] 83.9% | [5] 83.5% | [6] 90.4% | [7] 77.3% | [8] 101% | [9] 64.4% | [10] 32.1% | [11] 66.7% | [12] 103% | [13] 45.5% | [14] 66.5% | [16] 78.2% | [17] 21% | [20] 88.3% | [18] 25.9% | [19] 83.7%
active: [3] -0.873%

CCOC(=O)CN(c1sc(C)c(C)c1C(=O)OCC)S(=O)(=O)c1ccc(C)cc1
inactive: [1] 92.1% | [2] 103% | [3] 106% | [4] 72.9% | [5] 92.1% | [6] 107% | [7] 103% | [8] 107% | [9] 98.8% | [10] 107% | [11] 99.3% | [12] 111% | [13] 91.7% | [14] 86.6% | [16] 74.5% | [17] 73.2% | [20] 68.2% | [18] 87.4% | [19] 102%

C/C(=C/CCC(C)[C@@H]1CC[C@]2(C)C3=C(CC[C@@]12C)[C@@]1(C)CCC(=O)C(C)(C)[C@@H]1CC3)C(=O)O (some centres not stated)
active: [1] -92.3% | [2] -16.1% | [3] -88.9% | [4] -76.8% | [5] -90.2% | [6] -92.2% | [7] -90.5% | [8] -76% | [9] -57.5% | [10] -76.8% | [11] -66.6% | [12] -65.8% | [13] -68.1% | [14] -78.1% | [16] -29.8% | [17] -98.2% | [20] -92.4% | [18] -53.9%

CS(=O)(=O)c1nccc(-c2c(-c3cccc(O)c3)nc3sccn23)n1
inactive: [1] 90.9% | [2] 101% | [3] 94.7% | [4] 74.4% | [5] 85% | [6] 98.5% | [7] 103% | [8] 92.4% | [9] 92.9% | [10] 94% | [11] 101% | [12] 91.7% | [13] 70.4% | [14] 103% | [15] 91.9% | [17] 86% | [20] 85.9% | [18] 91.5% | [19] 94%

COc1cc(-c2nn(-c3cccc(NC(=O)NCCNC(=O)c4cccc(C(F)(F)F)c4)c3)cc2-c2ccncc2)ccc1Cl
inactive: [1] 48.9% | [3] 52.6% | [4] 41.4% | [5] 15.3% | [6] 41.8% | [8] 22.2% | [9] 51% | [10] 15.3% | [11] 53.2% | [12] 21.1% | [13] 16.5% | [14] 53.5% | [15] 28.4% | [20] 50.7% | [18] 31.7% | [19] 57.6%
active: [2] 8.57% | [7] 6.79% | [17] 7.16%

CS(=O)(=O)c1nccc(-c2c(-c3ccc(OCCc4ccccc4)cc3)nc3sccn23)n1
inactive: [1] 94% | [2] 100% | [3] 103% | [4] 85.2% | [5] 92.5% | [6] 104% | [7] 108% | [8] 85.5% | [9] 103% | [10] 94.6% | [11] 103% | [12] 88.1% | [13] 89.1% | [14] 89.4% | [15] 95.9% | [20] 88% | [18] 92.6% | [19] 96.3%

CCOC(=O)C1C(C(=O)OCC)C2C(=O)C3C(C(=O)OCC)C(C(=O)OCC)C3C(=O)C12 (configuration not stated)
inactive: [1] 110% | [2] 94.2% | [3] 106% | [4] 110% | [5] 112% | [6] 101% | [7] 101% | [8] 105% | [9] 108% | [10] 110% | [11] 103% | [12] 105% | [13] 99.9% | [14] 96.4% | [16] 97.6% | [17] 100% | [20] 101% | [18] 96.6% | [19] 105%

COc1cc2c(cc1NC(=O)C(Cl)Cl)-c1ccc(NC(=O)C(Cl)Cl)cc1C2
inactive: [2] 20.7% | [3] 115% | [10] 69.8% | [16] 18.8% | [17] 22.5% | [18] 67%
active: [1] -68.4% | [4] -18% | [5] -59.2% | [6] -31.2% | [7] -12.8% | [8] -14.9% | [9] -13.1% | [11] -7.21% | [12] -35.3% | [13] -29.6% | [14] 3.35% | [20] -22.2% | [19] -54.7%

Clc1ccc(/C=C2\CCCC3C2=Nc2ccccc2NC3c2ccc(Cl)cc2)cc1 (configuration not stated)
active: [18] -27.5%
inactive: [1] 89.2% | [2] 47.2% | [3] 89.7% | [4] 97.6% | [5] 65.3% | [6] 80% | [7] 83.3% | [8] 92.3% | [9] 79.9% | [10] 29.1% | [11] 63.7% | [12] 16% | [13] 88.2% | [14] 92% | [15] 20.8% | [17] 88.7% | [20] 74.2% | [19] 101%

O=C(O)c1cn(C2CC2)c2cc(N3CCN(C(=O)c4cc(-c5ccc(Cl)cc5)nc5ccccc45)CC3)c(F)cc2c1=O
inactive: [1] 105% | [2] 83.7% | [3] 107% | [4] 76.3% | [5] 73.6% | [6] 89% | [7] 91.3% | [8] 93.8% | [9] 107% | [10] 84.4% | [11] 90.8% | [12] 96.1% | [13] 77.2% | [14] 86% | [15] 96% | [17] 85.4% | [20] 66.6% | [18] 63.4% | [19] 96.6%

COc1ccc(-c2nn(-c3cccc(Cl)c3)cc2-c2c(C#N)c(=O)n3[nH]c(-c4ccc(C)cc4)nc3c2C#N)cc1
active: [2] 4.62% | [4] -2.7% | [10] -10.9% | [12] 5.33%
inactive: [1] 28.4% | [3] 21.4% | [5] 28.2% | [6] 35.8% | [7] 23.6% | [8] 34.8% | [9] 96.9% | [11] 65.2% | [13] 36.4% | [14] 64.2% | [16] 68.6% | [17] 68.6% | [20] 57.1% | [18] 39.7% | [19] 92.3%

CCN(CCCNc1cc2c(c(N)c1S(=O)(=O)O)C(=O)c1ccccc1C2=O)c1ccccc1
inactive: [1] 124% | [2] 101% | [3] 97% | [4] 88.9% | [5] 108% | [6] 109% | [7] 111% | [8] 98.4% | [9] 102% | [10] 98.3% | [11] 107% | [12] 104% | [13] 88.3% | [14] 95.1% | [16] 87.1% | [17] 95.2% | [20] 92.1% | [18] 94.7% | [19] 102%

N#CC1=CC2CN(Cc3ccccc3)C1C1C(=O)N(c3ccccc3)C(=O)C21 (configuration not stated)
inactive: [1] 105% | [2] 92.4% | [3] 111% | [4] 106% | [5] 103% | [6] 107% | [7] 98.7% | [8] 98.5% | [9] 97.5% | [10] 86.4% | [11] 96.5% | [12] 103% | [13] 91.1% | [14] 101% | [16] 101% | [17] 93.3% | [20] 90.7% | [18] 89.2%

COc1cccc2ccc(CC(O)(c3ccccc3)c3ccccc3)nc12
inactive: [1] 98.1% | [2] 91.9% | [3] 101% | [4] 85% | [5] 108% | [6] 93.7% | [7] 86.4% | [8] 103% | [9] 95.5% | [10] 94.3% | [11] 54.7% | [12] 91.8% | [13] 74.6% | [14] 96.6% | [15] 97% | [17] 87% | [20] 86.2% | [18] 92.4% | [19] 106%
